Holding throughout (details): mRNA level, 48 h; actives raise or lower the signal
Read-out in experiment [1]: Glutathione S-Transferase (GSTA2), GSTA2 (gene 2939)
Description: LTEA_HepaRG_GSTA2: Life Technologies and Expression Analysis (LTEA) Assay for Glutathione S-Transferase (GSTA2) using HepaRG (AID 2283497). The procedure, abridged: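 qRT-PCR readout of GSTA2 transcript, normalized to three housekeeping genes, fitted bidirectionally against 0.5% DMSO baseline. Differentiated HepaRG cells received compound for 48 h at 8 concentrations (top 100 uM, half-log steps).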

Read-out in experiment [2]: Glutamate-cysteine ligase catalytic (GCLC), GCLC (gene 2729)
Briefly: LTEA_HepaRG_GCLC: Life Technologies and Expression Analysis (LTEA) Assay for Glutamate-cysteine ligase catalytic (GCLC) using HepaRG (AID 2283498). The procedure, abridged: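 HepaRG, 48 h exposure, 8-pt half-log series from 100 uM, 0.5% DMSO vehicle; TaqMan qRT-PCR for GCLC mRNA, housekeeping-normalized; bidirectional curve fit vs DMSO baseline.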

Read-out in experiment [3]: growth arrest and DNA damage 45 (GADD45G), GADD45G (gene 10912)
Description: LTEA_HepaRG_GADD45G: Life Technologies and Expression Analysis (LTEA) Assay for growth arrest and DNA damage 45 (GADD45G) using HepaRG (AID 2283499). The procedure, abridged:
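Gain or loss of GADD45G mRNA, quantified by TaqMan qRT-PCR against three housekeeping genes, is fitted in both directions relative to 0.5% DMSO. Human HepaRG cultures receive test chemical for 48 h at up to 100 uM.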

Read-out in experiment [4]: Glutathione S-transferase M3 (GSTM3), GSTM3 (gene 2947)
Briefly: LTEA_HepaRG_GSTM3: Life Technologies and Expression Analysis (LTEA) Assay for Glutathione S-transferase M3 (GSTM3) using HepaRG (AID 2283501). The procedure, abridged: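 HepaRG, plated 48 h, then serum-free induction medium; test chemical 48 h, duplicate; 100 uM top, half-log x8, 0.5% DMSO. Read-out: GSTM3 mRNA (TaqMan qRT-PCR, Fluidigm array). Bidirectional fit vs DMSO.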

Read-out in experiment [5]: Heat shock 70 kDa protein 1 (HSPA1A), gene 3303
Description: LTEA_HepaRG_HSPA1A: Life Technologies and Expression Analysis (LTEA) Assay for Heat shock 70 kDa protein 1 (HSPA1A) using HepaRG (AID 2283502). Summed up: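 HepaRG, 48 h exposure, 8-pt half-log CRC from 100 uM in 0.5% DMSO, duplicates. Readout: TaqMan qRT-PCR of HSPA1A mRNA, housekeeping-normalized (ACTB/GAPDH/POLR2A). Bidirectional fit vs 0.5% DMSO baseline.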

Read-out in experiment [6]: Hypoxia-inducible factor 1-alpha (Homo sapiens) (UniProt Q16665)
Briefly: LTEA_HepaRG_HIF1A: Life Technologies and Expression Analysis (LTEA) Assay for Hypoxia-inducible factor 1 (HIF1A) Trancription factor using HepaRG (AID 2283503). The procedure, abridged: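 Gain- or loss-of-signal HIF1A mRNA changes are fitted against a DMSO baseline. HepaRG cultures receive eight concentrations, highest 100 uM, for 48 h in serum-free induction medium with 0.5% DMSO.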

Read-out in experiment [7]: 3-Hydroxy-3-Methylglutaryl-CoA Synthase 2 (HMGCS2), HMGCS2 (gene 3158)
Briefly: LTEA_HepaRG_HMGCS2: Life Technologies and Expression Analysis (LTEA) Assay for 3-Hydroxy-3-Methylglutaryl-CoA Synthase 2 (HMGCS2) using HepaRG (AID 2283504). The procedure, abridged: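 HepaRG, plated 48 h then switched to serum-free induction media; cmpd 8-pt, max 100 uM, 1/2-log, 0.5% DMSO, n=2, 48 h. HMGCS2 mRNA by Fluidigm TaqMan qRT-PCR, ACTB/GAPDH/POLR2A norm; bidirectional fit vs DMSO.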

Read-out in experiment [8]: HGF (gene 3082)
Briefly: LTEA_HepaRG_HGF: Life Technologies and Expression Analysis (LTEA) Assay for Hepatocyte Growth Facto (HGF) using HepaRG (AID 2283505). The procedure, abridged: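 Read-out is HGF transcript level by qRT-PCR, normalized to three housekeeping genes, fitted bidirectionally against 0.5% DMSO vehicle. Human HepaRG cells received test chemicals for 48 h at up to 100 uM.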

Read-out in experiment [9]: Insulin Like Growth Factor 1 (IGF1), IGF1 (gene 3479)
Briefly: LTEA_HepaRG_IGF1: Life Technologies and Expression Analysis (LTEA) Assay for Insulin Like Growth Factor 1 (IGF1) using HepaRG (AID 2283506). Summed up: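 qRT-PCR readout of IGF1 mRNA, normalized to three housekeeping genes, after 48 h chemical exposure of HepaRG cells. Concentrations: 8-point half-log series, top 100 uM, 0.5% DMSO vehicle. Gain or loss fitted against DMSO baseline.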

Read-out in experiment [10]: Intercellular Adhesion Molecule 1 (ICAM1), ICAM1 (gene 3383)
Briefly: LTEA_HepaRG_ICAM1: Life Technologies and Expression Analysis (LTEA) Assay for Intercellular Adhesion Molecule 1 (ICAM1) using HepaRG (AID 2283507). The procedure, abridged:
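Readout is qRT-PCR mRNA level, normalized to three housekeeping genes and fitted bidirectionally against 0.5% DMSO vehicle. Human HepaRG cultures received compound for 48 h, top concentration 100 uM with half-log dilutions.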

Read-out in experiment [11]: Insulin-like growth factor-binding protein 1 (IGFBP1), IGFBP1 (gene 3484)
Briefly: LTEA_HepaRG_IGFBP1: Life Technologies and Expression Analysis (LTEA) Assay for Insulin-like growth factor-binding protein 1 (IGFBP1) using HepaRG (AID 2283508). The procedure, abridged: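 Thawed HepaRG cells are plated for 48 h, switched to serum-free induction medium, then dosed in duplicate for another 48 h (100 uM top, half-log steps). Lysates in RLT go to qRT-PCR, and gain or loss of signal is fitted relative to vehicle.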

Read-out in experiment [12]: Interleukin 6 (IL6), IL6 (gene 3569)
Briefly: LTEA_HepaRG_IL6: Life Technologies and Expression Analysis (LTEA) Assay for Interleukin 6 (IL6) using HepaRG (AID 2283509). Summed up:
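qRT-PCR read-out of IL6 transcript, normalized to three housekeeping genes, after 48 h chemical exposure of HepaRG cells; 8-point half-log series, top 100 uM, 0.5% DMSO vehicle. Bidirectional curve fitting against DMSO baseline.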

Read-out in experiment [13]: Interleukin 6 Receptor (IL6R), IL6R (gene 3570)
Description: LTEA_HepaRG_IL6R: Life Technologies and Expression Analysis (LTEA) Assay for Interleukin 6 Receptor (IL6R) using HepaRG (AID 2283510).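 As to AC50: differentiated human HepaRG liver cells in serum-free induction medium.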 Summed up: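 HepaRG, 48 h exposure, 8-pt half-log series, top 100 uM, 0.5% DMSO vehicle, duplicates. Read-out: TaqMan qRT-PCR of IL6R transcript, housekeeping-gene normalized. Gain or loss fitted relative to DMSO baseline.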

Read-out in experiment [14]: Keratin 19 (KRT19), KRT19 (gene 3880)
Description: LTEA_HepaRG_KRT19: Life Technologies and Expression Analysis (LTEA) Assay for Keratin 19 (KRT19) using HepaRG (AID 2283512). Summed up: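 KRT19 transcript levels, measured by Fluidigm qRT-PCR against three housekeeping genes, are fitted for gain or loss of signal relative to DMSO. Human HepaRG cells receive test chemicals (top 100 uM, half-log steps, 0.5% DMSO) for 48 hours.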

Read-out in experiment [15]: JUN Transcription Factor, JUN (gene 3725)
Briefly: LTEA_HepaRG_JUN: Life Technologies and Expression Analysis (LTEA) Assay for JUN Transcription Factor using HepaRG (AID 2283513). Summed up: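 HepaRG, 48 h exposure, 8-pt half-log series top 100 uM, 0.5% DMSO, duplicate. JUN mRNA by qRT-PCR (Fluidigm), housekeeping-normalized (ACTB/GAPDH/POLR2A); bidirectional curve fit vs DMSO baseline.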

Read-out in experiment [16]: Lipase C (LIPC), LIPC (gene 3990)
Description: LTEA_HepaRG_LIPC: Life Technologies and Expression Analysis (LTEA) Assay for Lipase C (LIPC) using HepaRG (AID 2283514). The procedure, abridged:
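HepaRG, 48 h exposure, 8-pt half-log series from 100 uM in 0.5% DMSO, duplicates. Readout: LIPC mRNA by Fluidigm qRT-PCR, housekeeping-normalized (ACTB/GAPDH/POLR2A). Gain or loss fitted bidirectionally against DMSO baseline.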

Read-out in experiment [17]: Lipoprotein lipase (LPL), LPL (gene 4023)
Description: LTEA_HepaRG_LPL: Life Technologies and Expression Analysis (LTEA) Assay for Lipoprotein lipase (LPL) using HepaRG (AID 2283515). The procedure, abridged:
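HepaRG, 48 h exposure, 8-pt half-log dilutions from 100 uM, 0.5% DMSO vehicle, duplicates; qRT-PCR (Fluidigm array) of LPL mRNA vs housekeeping genes; bidirectional curve fit relative to DMSO baseline.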

Read-out in experiment [18]: MicroRNA 122 (MIR122), gene 406906
Description: LTEA_HepaRG_MIR122: Life Technologies and Expression Analysis (LTEA) Assay for MicroRNA 122 (MIR122) using HepaRG (AID 2283516). Also: the transcript read is the microRNA miR-122. Summed up: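 qRT-PCR read-out (TaqMan, Fluidigm array), normalized to three housekeeping genes; HepaRG cells dosed 48 h at 8 concentrations up to 100 uM in 0.5% DMSO, duplicate; gain or loss fitted against DMSO baseline.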

Read-out in experiment [19]: Potassium channel subfamily K member 1 (KCNK1), KCNK1 (gene 3775)
Description: LTEA_HepaRG_KCNK1: Life Technologies and Expression Analysis (LTEA) Assay for Potassium channel subfamily K member 1 (KCNK1) using HepaRG (AID 2283511). Summed up:
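HepaRG, 48 h exposure, 8-pt half-log series top 100 uM, 0.5% DMSO vehicle, duplicates. Readout: KCNK1 transcript by qRT-PCR (Fluidigm array), housekeeping-normalized; bidirectional curve fit relative to DMSO baseline.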

Molecules are shown by their SMILES. Active and inactive are the calls of the source. The calls were made as follows: active = hit-call score of the fitted dose curve at least 0.9, where 1 is the maximum; inactive = score below 0.9.

Chain of Hypoxia-inducible factor 1-alpha (Homo sapiens) (Q16665 whole entry, looked up): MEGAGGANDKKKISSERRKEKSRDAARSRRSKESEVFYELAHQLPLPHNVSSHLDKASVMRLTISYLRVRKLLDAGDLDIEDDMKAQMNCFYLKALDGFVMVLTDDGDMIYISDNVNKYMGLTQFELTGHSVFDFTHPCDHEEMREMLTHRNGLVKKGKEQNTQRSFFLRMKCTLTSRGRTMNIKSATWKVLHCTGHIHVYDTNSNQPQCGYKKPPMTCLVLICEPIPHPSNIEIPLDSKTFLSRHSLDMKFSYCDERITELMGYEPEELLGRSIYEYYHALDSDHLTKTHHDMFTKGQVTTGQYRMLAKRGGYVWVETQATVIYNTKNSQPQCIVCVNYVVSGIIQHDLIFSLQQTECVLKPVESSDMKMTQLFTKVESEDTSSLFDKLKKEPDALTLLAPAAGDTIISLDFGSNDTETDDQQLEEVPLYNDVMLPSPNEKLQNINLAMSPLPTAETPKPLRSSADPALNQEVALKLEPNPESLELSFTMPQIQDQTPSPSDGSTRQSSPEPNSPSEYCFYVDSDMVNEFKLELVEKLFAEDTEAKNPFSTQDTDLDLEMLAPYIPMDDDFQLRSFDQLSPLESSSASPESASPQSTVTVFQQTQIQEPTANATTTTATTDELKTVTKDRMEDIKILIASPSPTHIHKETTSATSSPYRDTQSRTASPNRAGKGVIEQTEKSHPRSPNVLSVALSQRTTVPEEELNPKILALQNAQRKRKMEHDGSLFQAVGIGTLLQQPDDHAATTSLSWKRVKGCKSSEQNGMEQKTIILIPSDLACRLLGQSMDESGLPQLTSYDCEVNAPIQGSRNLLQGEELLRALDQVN

`CCCCC(CC)COC(=O)CCCCCCCC(=O)OCC(CC)CCCC` (stereo not given): the call in [1], in experiment [2], in experiment [3], in experiment [4], in experiment [5] and in [6] was inactive. Besides, the call in experiment [7], in experiment [8], in experiment [9], in experiment [10], in experiment [11] and in experiment [12] was inactive. The result in experiment [13], in experiment [14], in [15], in experiment [16], in [17] and in [18] was inactive.
Take `CC(=O)OCC(COC(C)=O)OC(C)=O`: the result in [1], in experiment [2], in experiment [3], in experiment [5], in experiment [6] and in experiment [7] was inactive. Besides, the compound was classed as inactive in [8], in experiment [9], in [10], in experiment [11], in [12] and in experiment [13]. Further, the compound was called inactive in [14], in experiment [15], in experiment [16], in experiment [17] and in experiment [18].
One may read the AC50 as the concentration giving half of the maximal activity seen. Consider `CN(C)C(=O)NC1(c2ccccc2)CCN(CCC[C@]2(c3ccc(Cl)c(Cl)c3)CCCN(C(=O)c3ccccc3)C2)CC1`, for which the AC50 in experiment [1] is 20.3 µM (active); in experiment [2] it was 21.9 µM (active); in experiment [3], 20.4 µM (active); in experiment [5], 20.5 µM (active); in experiment [8], 22.5 µM (active); in experiment [9], 16.4 µM (active). The AC50 is 20.1 µM (active) in experiment [10]; 18.2 µM (active) in experiment [11]; 22.7 µM (active) in experiment [12]; 17.2 µM (active) in experiment [13]; 20.7 µM (active) in experiment [14]; 20.2 µM (active) in experiment [15]. Moreover, the result in [6], in [7], in experiment [16], in experiment [17] and in experiment [18] was inactive.
As for `CCC(C)N(C)C(=O)c1cc2ccccc2c(-c2ccccc2Cl)n1` (stereo not given), the compound was called inactive in experiment [1], in experiment [2], in [4], in [5], in [7] and in experiment [8]. The call in experiment [10], in experiment [12], in experiment [13], in experiment [19], in [14] and in [15] was inactive. In addition, the call in [16], in experiment [17] and in experiment [18] was inactive. For the same compound, the concentration at half-maximal activity (AC50) in [3] is 8.59 µM (active); in experiment [9] it was 21.6 µM (active); in experiment [11], 57.6 µM (active).

These data come from PubChem BioAssay (EPA / NIEHS).
